p53null 32C tox = qHTS Screen for Compounds that Selectively Target Cancer Cells with p53 Mutations: Cytotoxicity of p53 Null Cells at the Permissive Temperature. Potency, µM (titrated, usually from 46.1 µM), for the others: at the highest dose activity change, negative = cytotoxicity, usual class: cytotoxic. H1299-neo p53 null cells, ATP luminescence, 24 h, 32C. 55,000 tested, 0.62% active. AID 903, 2007;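 also: 0% = DMSO only and -100% = full killing by 100 µM tamoxifen; nearly all actives have a fitted effect of over 55% in size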
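H1299-neo (p53 null) cells, 600/well, treated 24 h at 32C with compound up to 46 uM; ATPlite luminescence viability, normalized to DMSO and 100 uM tamoxifen; AC50 by Hill fit.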
PMP22 txn prim = Cell-based coincidence reporter assay to measure PMP22 gene transcription in S16 Pmp22-F2sN cells - Primary screen. S16 Pmp22-F2sN Schwann cells, FLuc/NLuc coincidence luminescence, 24 h. Potency, µM (doses to about 57.5 µM), without a hit: at the top dose activity change, negative = inhibition, actives largely listed as inhibitors. 43,000 tested, 2% active. AID 1508649, 2021; active = clear falling dose curves in both reporters; inconclusive = both reporters move, but less clearly or upward; inactive = either reporter flat; the % is the NLuc reporter signal
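Rat S16 Pmp22-F2sN cells, 500-1,000/well in phenol red-free DMEM + 10% FBS, compound-treated 24 h (37C, 5% CO2). Luminescence: FLuc read, Stop&Glo added, NLuc read.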
OvCa metastasis = Primary qHTS assay for Inhibitors of ovarian cancer metastasis using an organotypic tumor microenvironment (TME) model. SKOV3ip1-GFP adhesion/invasion on 3D omental model, fluorescence. Potency, µM (highest dose often 45.8 µM), for the others: top-dose activity change, negative = inhibition, most hits filed as inhibitors. 46,000 tested, 0.1% active;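 also: plate controls were DMSO wells for no effect and tomatine positive control wells for full effect; nearly all actives have a fitted effect of over 65% in size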
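Primary human omental fibroblast/mesothelial 3D culture pre-formed 48 h. SKOV3ip1-GFP cells added with compounds (0.36-46 umol/L), incubated 2 h RT/16 h 37 C, fixed; GFP cells quantified at 488/509 nm.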
mTORC1 inh = Acumen qHTS Assay for Inhibitors of the mTORC1 Signaling Pathway in MEF (Tsc2-/-, p53-/-) Cells: Sytravon | Tsc2-/- p53-/- MEF, phospho-rpS6 immunofluorescence/PI, 24 h | Potency, µM (series often up to 38.3 µM), for inactives: top-dose activity change, negative = inhibition, actives largely listed as inhibitors | 44,000 tested, 0.78% active;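 also: plate controls were DMSO for no effect and rapamycin for full effect; nearly all actives have a fitted effect of over 50% in size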
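Immunofluorescence of rpS6 phosphorylation in Tsc2-/-, p53-/- MEFs after 24 h compound exposure, normalized to propidium iodide signal. Activity is expressed as % positive cells, thresholded with 7.5 nM rapamycin.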
p53null 39C tox = qHTS Screen for Compounds that Selectively Target Cancer Cells with p53 Mutations: Cytotoxicity of p53 Null Cells at the Nonpermissive Temperature | H1299 p53-null (neo) cells, 39C, ATPlite viability, 24 h | Potency, µM (top dose mostly 46.1 µM), for inactives: at the top dose activity, negative = cell killing, actives largely listed as cytotoxic | 55,000 tested, 0.97% active | AID 904, 2007;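 also: 0% = DMSO only and -100% = full killing by 100 µM tamoxifen; nearly all actives have a fitted effect of over 50% in size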
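Concentration-response (up to 46 uM) was run for 24 h at the nonpermissive 39C on H1299-p53A138V or H1299-neo cells. ATP content was measured with ATPlite luminescence. AC50 values were Hill-modeled after normalizing between DMSO and 100 uM tamoxifen killing.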
S16 F2sN tox = Cell viability qHTS assay in S16 Pmp22-F2sN cells. S16 Pmp22-F2sN Schwann cells (luciferase reporters placed in the Pmp22 gene) viability, CellTiter-Glo, 24 h. Potency, µM (titrated, usually from 57.5 µM), for the others: at the highest dose activity change, negative = cytotoxicity, actives largely listed as cytotoxic. 43,000 tested, 0.48% active. AID 1508642, 2021; also: nearly all actives have a fitted effect of over 65% in size
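Rat S16 Schwann reporter line, 24 h treatment with library compounds delivered at 23 nL per well. Cell viability by CellTiter-Glo luminescence.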
* = called active by the depositor; [ ] = remark or other dose. The list is not random: actives were taken first. Their share in the collection is about 3%. Unless noted, calls follow the shape of the dose curve; as a rule, active = well fitted curve in the direction sought with a large enough effect; inconclusive = small, poorly fitted or top-dose-only effect, or another doubt; inactive = no such curve, though single readings can be large; an effect the other way counts as inactive or inconclusive. Unless noted, % is scaled to controls: 0 for no effect and ±100 for the full control effect; potency is read from the fitted curve at half-maximal effect.

What do the screens show for `O=C(CCS(=O)(=O)c1nc(-c2cccs2)cc(C(F)(F)F)n1)Nc1cc(Br)ccc1O`?
p53null 32C tox: 60%; PMP22 txn prim: inconclusive; OvCa metastasis: inconclusive; mTORC1 inh: inconclusive; p53null 39C tox: inconclusive; S16 F2sN tox: 10µM*

Results for O=C(Nc1noc2ccccc12)c1ccc(F)cc1 ?
p53null 32C tox: 13µM*; PMP22 txn prim: -23%; OvCa metastasis: 5%; mTORC1 inh: 3%; p53null 39C tox: inconclusive; S16 F2sN tox: -1%

Results for Cc1cccc(NC(=O)CSc2nnc(-c3ccccc3C)o2)c1 ?
p53null 32C tox: -20%; p53null 39C tox: 10µM*

Results for O=C(Oc1ccc(Cl)cc1)c1cc(-c2ccc3c(c2)OCCO3)on1 ?
p53null 32C tox: -19%; PMP22 txn prim: -1%; OvCa metastasis: inactive; mTORC1 inh: -5%; p53null 39C tox: -32%; S16 F2sN tox: 12%

What do the screens show for `Cc1ccc(C)c(N2CCN(C(=O)c3ccc4c(c3)c(C)c(C)n4C)CC2)c1`?
p53null 32C tox: 34%; PMP22 txn prim: -11%; OvCa metastasis: 28%; mTORC1 inh: -7%; p53null 39C tox: 25µM*; S16 F2sN tox: -4%

What do the screens show for `COc1ccc(NC(=O)CCCS(=O)(=O)c2nc(-c3ccc(OC)c(OC)c3)cc(C(F)(F)F)n2)cc1OC`?
p53null 32C tox: 26%; PMP22 txn prim: 4.5µM*; OvCa metastasis: inconclusive; mTORC1 inh: 12µM*; p53null 39C tox: inconclusive; S16 F2sN tox: 4.5µM*

Results for Cc1ccccc1Nc1c(-c2cccc(O)c2)nc2ccc(Br)cn12 ?
p53null 32C tox: -7%; PMP22 txn prim: -28%; OvCa metastasis: 2%; mTORC1 inh: -25%; p53null 39C tox: -4%; S16 F2sN tox: -13%

How did CCc1ccccc1N1CC(c2nc3ccccc3n2CCC2CCCCC2)CC1=O (centres undefined) do in these assays?
p53null 32C tox: inconclusive; PMP22 txn prim: inconclusive; OvCa metastasis: inconclusive; mTORC1 inh: -1%; p53null 39C tox: 16µM*; S16 F2sN tox: inconclusive

How did COc1ccc(NC(=O)c2oc3ccccc3c2NC(=O)c2cccc(F)c2)c(OC)c1 do in these assays?
p53null 32C tox: -7%; PMP22 txn prim: inconclusive; OvCa metastasis: inactive; mTORC1 inh: 6%; p53null 39C tox: 3%; S16 F2sN tox: 19%

How did Cc1ccc(CNS(=O)(=O)c2ccc(-c3cnc(C4CC4)o3)cc2)cc1 do in these assays?
p53null 32C tox: 2%; PMP22 txn prim: inconclusive; OvCa metastasis: inactive; mTORC1 inh: 1%; p53null 39C tox: 8%; S16 F2sN tox: -25%

Results for CCN1CCN(c2cc(C)c3cc(NC(=O)/C=C/c4cccc(Cl)c4)ccc3n2)CC1 ?
p53null 32C tox: inconclusive; PMP22 txn prim: inconclusive; OvCa metastasis: inconclusive; mTORC1 inh: inconclusive; p53null 39C tox: 16µM*; S16 F2sN tox: inconclusive

What do the screens show for `CCN1CCN(c2cc(C)c3cc(NC(=O)c4cccc(Cl)c4)ccc3n2)CC1`?
p53null 32C tox: -5%; PMP22 txn prim: inconclusive; OvCa metastasis: -28%; mTORC1 inh: 12µM*; p53null 39C tox: 22µM*; S16 F2sN tox: inconclusive

Results for CCN1CCN(Cc2ccc(-c3cc4c(N[C@H](C)c5ccccc5)ncnc4[nH]3)cc2)CC1 ?
OvCa metastasis: 3%

What do the screens show for `CCN1CCN(c2cc(C)c3cc(NC(=O)c4cc(OC)cc(OC)c4)ccc3n2)CC1`?
p53null 32C tox: inconclusive; PMP22 txn prim: inconclusive; OvCa metastasis: inconclusive; mTORC1 inh: 13µM*; p53null 39C tox: inconclusive; S16 F2sN tox: inconclusive

How did COc1c(C)cnc(Cn2cnc3c(Cl)nc(N)nc32)c1C do in these assays?
OvCa metastasis: 13%

What do the screens show for `O=C(Nc1ccc2oc(-c3cc(Br)ccc3Cl)nc2c1)c1ccc2ccccc2c1`?
p53null 32C tox: -9%; PMP22 txn prim: inconclusive; OvCa metastasis: -26%; mTORC1 inh: -14%; p53null 39C tox: inconclusive; S16 F2sN tox: 22µM*

What do the screens show for `COc1ccc(C(=O)c2oc3ccccc3c2NC(=O)c2ccc(F)cc2)cc1`?
p53null 32C tox: -6%; PMP22 txn prim: -19%; OvCa metastasis: inactive; mTORC1 inh: 10%; p53null 39C tox: 9%; S16 F2sN tox: 3%

Results for Cc1ccc(O)c(NC(=O)CCS(=O)(=O)c2nc(-c3cccs3)cc(C(F)(F)F)n2)c1 ?
p53null 32C tox: 18%; PMP22 txn prim: inconclusive; OvCa metastasis: inconclusive; mTORC1 inh: inconclusive; p53null 39C tox: 32%; S16 F2sN tox: inconclusive

Results for Cc1ccc2nc(-c3ccccc3F)c(Nc3ccc(Cl)cc3)n2c1 ?
p53null 32C tox: 36%; PMP22 txn prim: -37%; OvCa metastasis: inactive; mTORC1 inh: -5%; p53null 39C tox: 20µM*; S16 F2sN tox: 18%

What do the screens show for `COc1ccccc1NC(=O)c1c(NCc2ccc(OC)c(OC)c2OC)sc2c1CCCC2`?
p53null 32C tox: 35%; PMP22 txn prim: 5µM*; OvCa metastasis: 13%; mTORC1 inh: -10%; p53null 39C tox: 27%; S16 F2sN tox: inconclusive

How did CCN1CCOC(=O)C1CC(=O)Nc1ccc(C(C)=O)cc1 (centres undefined) do in these assays?
PMP22 txn prim: inconclusive; OvCa metastasis: 6%; mTORC1 inh: inconclusive; S16 F2sN tox: 20%

How did Cc1ccc(NC(=O)CSc2nc3n[nH]c(C)c3c(=N)n2-c2cccc(C)c2)cc1 do in these assays?
p53null 32C tox: -19%; PMP22 txn prim: inconclusive; OvCa metastasis: inactive; mTORC1 inh: -7%; p53null 39C tox: 4%; S16 F2sN tox: -16%

What do the screens show for `Cc1ccccc1Cn1c(CN2CCC(C(=O)NCCN(C)C)CC2)cc2ccccc21`?
p53null 32C tox: -6%; PMP22 txn prim: inconclusive; OvCa metastasis: inconclusive; mTORC1 inh: 7.4µM*; p53null 39C tox: 3%; S16 F2sN tox: inconclusive

What do the screens show for `CC(C)=CC[C@@H](O)C1=CC(=O)c2c(O)ccc(O)c2C1=O`?
OvCa metastasis: 8%

How did COc1cc(C(=O)Nc2ccc3nc4n(c(=O)c3c2)CCCCC4)cc(OC)c1OC do in these assays?
p53null 32C tox: -26%; PMP22 txn prim: -21%; OvCa metastasis: 3%; mTORC1 inh: 2%; p53null 39C tox: inconclusive; S16 F2sN tox: inconclusive

What do the screens show for `CCOC(=O)Cc1c(C)nc2c(-c3ccc(OC)c(OC)c3)c(C)nn2c1C`?
p53null 32C tox: 5%; PMP22 txn prim: 14µM*; OvCa metastasis: -8%; mTORC1 inh: 7%; p53null 39C tox: inconclusive; S16 F2sN tox: inconclusive

How did COCCCNC(=O)c1c(C)nn(-c2ccc(F)cc2)c1-n1cccc1 do in these assays?
p53null 32C tox: 6%; PMP22 txn prim: 4%; OvCa metastasis: -10%; mTORC1 inh: -5%; p53null 39C tox: -14%; S16 F2sN tox: -5%
